The text below walks through data of PubChem BioAssay (EPA / NIEHS).

Results filed as inconclusive are left out. The source holds several records for some structures; these can differ, active in one and inactive in another. Activity calls are given as the source filed them. How the source made its calls: active means hit-call score of the fitted dose curve at least 0.9, where 1 is the maximum; inconclusive means response in the unintended direction; inactive means score below 0.9.

In the assay the target is chimpanzee Androgen Receptor (AR), AR (gene 747460) (UniProt O97775). Description: NVS_NR_cAR: NovaScreen (NVS) Nuclear Receptor Binding Assay for chimpanzee Androgen Receptor (AR) (AID 2283346).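 Further: a loss of bound radioligand signal versus DMSO counts as binding.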 The method, then: NVS_NR_cAR is a biochemical, single-readout assay that uses extracted gene-proteins from Sf9/Sf21 in a cell-free assay. Measurements were taken 72 hours after chemical dosing in a 96-well plate.NVS_NR_cAR is one of one assay component(s) measured or calculated from the NVS_NR_cAR assay. It is designed to make measurements of radioligand binding, a form of binding reporter, as detected with scintillation counting signals by Lysate-based radiodetection technology.Data from the assay component NVS_NR_cAR was analyzed into 1 assay endpoint. This assay endpoint, NVS_NR_cAR, was analyzed in the positive analysis fitting direction relative to DMSO as the negative control and baseline of activity. Using a type of binding reporter, loss-of-signal activity can be used to understand changes in the binding as they relate to the gene AR. Furthermore, this assay endpoint can be referred to as a primary readout, because the performed assay has only produced 1 assay endpoint. To generalize the intended target to other relatable targets, this assay endpoint is annotated to the nuclear receptor intended target family, where the subfamily is steroidal.
chimpanzee Androgen Receptor (AR), AR (gene 747460), sequence (O97775 whole entry, looked up): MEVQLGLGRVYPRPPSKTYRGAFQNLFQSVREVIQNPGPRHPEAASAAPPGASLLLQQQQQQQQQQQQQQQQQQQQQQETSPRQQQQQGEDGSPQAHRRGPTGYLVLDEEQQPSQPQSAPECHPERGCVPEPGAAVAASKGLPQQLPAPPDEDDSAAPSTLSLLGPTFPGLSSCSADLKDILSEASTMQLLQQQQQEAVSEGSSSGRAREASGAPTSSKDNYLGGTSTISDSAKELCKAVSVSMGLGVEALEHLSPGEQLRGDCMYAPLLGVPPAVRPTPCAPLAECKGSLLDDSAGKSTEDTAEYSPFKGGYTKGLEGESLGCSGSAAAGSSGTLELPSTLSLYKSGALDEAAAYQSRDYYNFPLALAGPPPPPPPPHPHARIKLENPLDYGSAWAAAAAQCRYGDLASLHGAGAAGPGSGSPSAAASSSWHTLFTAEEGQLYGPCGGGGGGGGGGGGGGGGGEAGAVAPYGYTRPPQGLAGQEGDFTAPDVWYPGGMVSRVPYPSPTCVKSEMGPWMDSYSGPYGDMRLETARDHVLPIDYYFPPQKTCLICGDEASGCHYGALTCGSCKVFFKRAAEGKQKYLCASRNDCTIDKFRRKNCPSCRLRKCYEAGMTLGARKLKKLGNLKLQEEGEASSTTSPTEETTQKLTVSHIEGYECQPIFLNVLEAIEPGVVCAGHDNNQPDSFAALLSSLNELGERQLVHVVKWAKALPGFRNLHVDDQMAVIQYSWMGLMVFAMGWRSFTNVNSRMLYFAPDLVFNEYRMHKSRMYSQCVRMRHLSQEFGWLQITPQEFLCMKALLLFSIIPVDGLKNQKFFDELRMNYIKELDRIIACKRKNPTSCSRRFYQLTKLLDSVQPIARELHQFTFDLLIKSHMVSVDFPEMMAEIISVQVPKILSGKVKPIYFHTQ
Binding assays used specific radioligands (tritiated, iodinated) with non-radioactive competitive displacement ligands in agonist or antagonist protocols (as indicated) and various reference compounds and inhibitors to titrate specific binding to receptors and transporters. Most enzyme assays (CYPs, kinases, phosphatases, proteases, HDACs) used recombinant protein and specific substrates (fluorescence mostly, some colorimetric and radioactive) and inhibitors, followed by a biochemical separation of substrate and product. All assays for the biochemical HTS were initially run in duplicate at a single concentration (10 uM for CYP450 assays and 25 uM for all others). […] Each assay was run with positive and negative controls, and concurrent controls on every plate. The follow-up (secondary) screen tested active chemical-pairs in concentration series, as well as a few additional assays not tested in the primary screen, some selected negative inactives, and several cases re-run in the concentration series for confirmatory purposes.
In the case of `O=C1c2ccccc2C(=O)c2c(Cl)cccc21`, the AC50 is 0.93 µM (active).

For `C[C@]12CC[C@H]3C(=CCc4cc(O)ccc43)[C@@H]1CCC2=O`, the AC50 was 5.87 µM (active) and the result was inactive.

Consider `CCCCCCCC/C=C\CCCCCCCC(=O)OCC(O)CO` (configuration not stated), for which the call was inactive.

For `CCCCCCCCCCCCCC[P+](CCCC)(CCCC)CCCC`, the AC50 is 23.1 µM (active).

Take `O=C(c1ccccc1)c1ccc(O)cc1O`: the AC50 is 9.97 µM (active) and the outcome was inactive.

On to `CCN=C1C=CC(=C(c2ccc(N(CC)CC)cc2)c2ccc(N(CC)CC)cc2)c2ccccc21`, for which the half-maximal activity concentration (AC50) was 3.61 µM (active).

Regarding `C#CC(O)CCC` (configuration not stated), the molecule was classed as inactive.

With `O=C1c2c(O)ccc(Nc3ccc(CCO)cc3)c2C(=O)c2c([N+](=O)[O-])ccc(O)c21`, the molecule was called inactive.

For the molecule `CC(=O)CCC(C)C`, the call was inactive.

As to `CCN(CC)c1ccc(C=O)c(O)c1`, the AC50 is 0.298 µM (active).

As a reminder, the AC50 is the concentration giving half of the maximal activity seen.
